Screening results deposited in PubChem by National Center for Advancing Translational Sciences (NCATS).
G9a block: qHTS Assay for Inhibitors of Histone Lysine Methyltransferase G9a. G9a H3K9 monomethylation, AlphaScreen, 2 h. Histone-lysine N-methyltransferase EHMT2 (Homo sapiens), Q96KQ7. Potency, µM (highest dose often 102 µM), actives largely listed as inhibitors. actives 8.8% (n = 350,000); further: nearly all actives have a fitted effect of over 75% in size
Target sequence (Q96KQ7 913-1193 limits assumed): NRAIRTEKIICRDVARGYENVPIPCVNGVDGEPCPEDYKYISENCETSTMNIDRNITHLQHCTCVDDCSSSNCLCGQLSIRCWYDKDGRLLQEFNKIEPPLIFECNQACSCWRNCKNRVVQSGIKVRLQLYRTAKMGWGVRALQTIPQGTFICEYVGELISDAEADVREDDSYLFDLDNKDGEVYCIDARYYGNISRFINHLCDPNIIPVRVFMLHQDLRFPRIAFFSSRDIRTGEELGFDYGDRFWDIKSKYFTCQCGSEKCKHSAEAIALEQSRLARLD
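G9a (20 nM) preincubated 15 min RT with compounds, then 500 nM biotinylated H3K9 peptide and 20 uM SAM added; 2 h RT reaction. Monomethyl-H3K9 product detected by AlphaScreen with anti-H3K9me1 antibody, streptavidin donor and anti-rabbit IgG acceptor beads.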
BAZ2B block: qHTS Assay for Inhibitors of BAZ2B. Bromodomain adjacent to zinc finger domain protein 2B (Homo sapiens), Q9UIF8. AlphaScreen BAZ2B-H3K14Ac peptide displacement. Potency, µM (highest dose often 114 µM), most hits filed as inhibitors. actives 4.4% (n = 360,000); further: nearly all actives have a fitted effect of over 60% in size
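Compounds, titrated to a top concentration of 110 uM, were incubated 30 min at room temperature with preformed BAZ2B/acetyl-K14 H3 peptide complex (50 nM each). Proximity signal was measured by AlphaScreen after 20 min with beads.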
Six1-Eya2 blk: qHTS Assay for Inhibitors of the Six1/Eya2 Interaction; actives 0.56% (n = 360,000); AlphaScreen GST-Six1/His-Eya2 binding, biochemical; hits give low values; activity change, % (no concentration beside the values); Homeobox protein SIX1 (Homo sapiens) + Protein phosphatase EYA2 (Homo sapiens), …; in the data active means activity change below about -65%; inconclusive means mostly about -30% to -63%
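Homogeneous AlphaScreen proximity assay pairing GST-Six1 with His-tagged Eya2 (added as 5X mix: 250 nM and 500 nM) in 50 mM Tris pH 8.0, 300 mM NaCl, 1 mM TCEP. Glutathione donor and nickel acceptor beads; 1 h, 37 °C, dark.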
CtBP-E1A blk: qHTS Assay for Inhibitors of the CtBP/E1A Interaction | actives 0.49% (n = 340,000) | AlphaScreen GST-E1A/His-CtBP binding, 1536-well; hits give low values | activity change, % (test concentration not listed); in the data active means activity change below about -65%; inconclusive means mostly about -30% to -63%
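Protein mix (5X: 125 nM each GST-E1A, His-CtBP) was incubated with pinned compound 2 h at 37 deg C in dark, in 50 mM Tris pH 8.0 buffer with 300 mM NaCl. Glutathione donor and nickel acceptor beads followed; AlphaScreen signal read after 1 h.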
HP1b binding inh: HTS for Inhibitors of HP1-beta Chromodomain Interactions with Methylated Histone Tails; Chromobox protein homolog 1 (Homo sapiens), P83916; AlphaScreen HP1-beta / biotin-H3K9me3 peptide binding; Potency, µM (doses to about 114 µM), most hits filed as inhibitors; actives 0.56% (n = 390,000); further: nearly all actives have a fitted effect of over 70% in size
Target sequence (P83916 whole entry, looked up): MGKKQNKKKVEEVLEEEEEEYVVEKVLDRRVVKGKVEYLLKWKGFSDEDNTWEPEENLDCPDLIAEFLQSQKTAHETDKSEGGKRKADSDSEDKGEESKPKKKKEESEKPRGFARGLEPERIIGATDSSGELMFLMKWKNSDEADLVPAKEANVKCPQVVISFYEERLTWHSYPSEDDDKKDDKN
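HP1-beta protein (50 nM final) preincubated 30 min at room temperature with biotinylated H3(1-18)K9me3 peptide (50 nM) in PBS pH 7.4, 0.01% Tween-20, then compound added for 30 min. AlphaScreen streptavidin donor/nickel chelate acceptor beads (10 ug/mL final), 30 min dark, luminescence read.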
JMJD2A Tudor: qHTS Assay for Inhibitors of JMJD2A-Tudor Domain; Lysine-specific demethylase 4A (Homo sapiens), O75164; AlphaScreen JMJD2A-Tudor / H3K4me3 peptide binding; Potency, µM (top dose mostly 114 µM), hits mostly inhibitors; actives 4.4% (n = 390,000); AID 504339, 2011; further: nearly all actives have a fitted effect of over 50% in size
Of the large screens only hits and unclear results are named; the others gave an inactive call; ! = not active in a repeat. In the library only some 10% were active in any assay of this set; here they are far more common. Unless noted, the call rests on the fitted dose curve; in most records, active means well fitted inhibition curve with a large enough effect; inconclusive means small, poorly fitted or top-dose-only effect; inactive means no such curve, though single readings can be large or run the other way.

Cn1c(=O)c(Oc2ccc(Cl)cc2)c(O)c2ccccc21	G9a block 79µM (no result: CtBP-E1A blk)
COc1ccc2oc(C(=O)Nc3ccc(N4CCOCC4)cc3)c(C)c2c1	G9a block 50µM, BAZ2B block 50µM, JMJD2A Tudor inconclusive
O=S(=O)(c1ccc(N2CCOCC2)c(Cl)c1)N1CCOCC1	none
Cc1nnc(NC(=O)c2cc(-c3ccco3)nc3ccccc23)s1	G9a block 40µM, BAZ2B block 40µM (no result: Six1-Eya2 blk, CtBP-E1A blk, HP1b binding inh, JMJD2A Tudor)
CC1=C(/C=C/C(C)=C/C=C/C(C)=C/C(=O)O)C(C)(C)CCC1O (stereo not given)	none (no result: BAZ2B block, Six1-Eya2 blk, CtBP-E1A blk, HP1b binding inh, JMJD2A Tudor)
CC(=O)Oc1cccc(NC(=O)c2ccc3c(c2)C(=O)N(CC(C)C)C3=O)c1	none
O=S(=O)(Nc1cc(F)ccc1F)c1ccc2[nH]c3c(c2c1)CCCC3	G9a block inconclusive, BAZ2B block inconclusive, JMJD2A Tudor inconclusive (no result: Six1-Eya2 blk, CtBP-E1A blk)
COc1ccccc1NS(=O)(=O)c1ccc(C)c(C(=O)N2CCN(c3ccc(O)cc3)CC2)c1	JMJD2A Tudor 28µM (no result: G9a block, BAZ2B block)
CCOc1cc(C(C(=O)NCC2CCCO2)N(C(=O)Cn2nnc3ccccc32)c2ccccc2C(C)=O)ccc1O (stereo not given)	none
O=C(CNc1cccc2ccccc12)N/N=C/c1cccc(Oc2ccccc2)c1	G9a block 10µM, BAZ2B block inconclusive, JMJD2A Tudor inconclusive (no result: CtBP-E1A blk)
N#C/C(=C\c1cc(Cl)c(OCc2ccc(Cl)cc2)c(Cl)c1)C(N)=O	none (no result: Six1-Eya2 blk, CtBP-E1A blk, HP1b binding inh, JMJD2A Tudor)
CC(C)(C)c1cc[n+](/C(C(=S)NC2CC2)=C(/[O-])c2ccc(Cl)s2)cc1	G9a block 10µM
CC1CCN(CCOCCOc2ccccc2Br)CC1	G9a block inconclusive, BAZ2B block 56µM, HP1b binding inh inconclusive, JMJD2A Tudor 2.5µM
COc1ccc(C(=O)N/N=C/c2sc3ccccc3c2O)cc1	G9a block 50µM, BAZ2B block 45µM, Six1-Eya2 blk -74, CtBP-E1A blk -65, JMJD2A Tudor inconclusive
Cc1cc(OCCOCCNC(C)C)cc(C)c1Cl	G9a block inconclusive, BAZ2B block 79.4µM, JMJD2A Tudor 3.16µM
COCCNCCCOc1ccc(Cl)cc1Br	G9a block 11µM, BAZ2B block 50µM, HP1b binding inh inconclusive, JMJD2A Tudor 7.9µM (no result: CtBP-E1A blk)
CN1CCC(N(C)C(=O)COc2ccccc2-c2ccccc2)CC1	none
CCn1c(SCC(=O)N2CCCCC2C)nnc1-c1ccco1 (stereo not given)	G9a block 35µM
COc1cc2[nH]c(=S)n(C3CCCC3)c(=O)c2cc1OC	none
OCCNCCOCCOc1ccccc1-c1ccccc1	G9a block 8.9µM, BAZ2B block inconclusive, HP1b binding inh inconclusive, JMJD2A Tudor 3.2µM
Cn1c(Br)nc2c1c(=O)n(Cc1ccccc1)c(=O)n2C	none (no result: G9a block)
O=C1CCN(Cc2ccco2)C(=S)N1	none (no result: G9a block, BAZ2B block)
CN(CC1CCOCC1)C(=O)CC1C(=O)NCCN1CC(c1ccccc1)c1ccccc1 (stereo not given)	G9a block 89.1µM
Cc1nn(C(C)C(=O)N2CCN(c3ccc(Cl)cc3)CC2)c(=O)c2cc3occc3n12 (stereo not given)	G9a block inconclusive, BAZ2B block inconclusive, JMJD2A Tudor inconclusive (no result: Six1-Eya2 blk, CtBP-E1A blk)
CCc1nn(CC(=O)Nc2cccc(C(C)=O)c2)c(=O)c2cc3sccc3n12	G9a block inconclusive (no result: Six1-Eya2 blk, CtBP-E1A blk)
COc1ccc(C)cc1CN(C)c1ccc(S(=O)(=O)N2CCN(C)CC2)cn1	G9a block inconclusive
O=C(Nc1c(C(=O)c2ccccc2)oc2ccccc12)c1cc(=O)c2ccccc2o1	none (no result: Six1-Eya2 blk, CtBP-E1A blk)
CCc1ccccc1NC(=O)Cn1c(=O)n(Cc2ccc3c(c2)OCO3)c(=O)c2ccc(C(=O)NC3CCCCC3)cc21	none (no result: BAZ2B block, Six1-Eya2 blk, CtBP-E1A blk)
Cc1ccc(-c2ccc(CCC(=O)O)n2-c2ccc(C(=O)O)cc2)cc1	G9a block 31.6µM, BAZ2B block inconclusive (no result: CtBP-E1A blk)
COC(=O)c1cnc(Nc2nc(C(N)Cc3ccccc3)cs2)nc1C(F)(F)F (stereo not given)	CtBP-E1A blk inconclusive (no result: G9a block, BAZ2B block, HP1b binding inh, JMJD2A Tudor)
COc1cccc(NC(=O)/C(C#N)=C/c2c(C)n(Cc3ccc(Cl)cc3)c3ccccc23)c1	none (no result: Six1-Eya2 blk, CtBP-E1A blk)
